IL1B NFkB inh = blocks IL-1B driven NFkB nuclear translocation in HUVEC cells; hit rate 0.43% among 94,000; HUVEC IL-1B NFkB p65 nuclear translocation imaging; inhibition, % at 2 µM;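 active = inhibition above about 30% together with a positive call from visual inspection of the well image, limit read from the data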;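 also: nuclear over cytoplasmic p65 intensity ratio measured by imaging; 0% = IL-1B stimulated DMSO wells and 100% = unstimulated DMSO wells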
NFkB transloc pot = enhances IL-1B driven NFkB nuclear translocation | HUVEC IL-1B NFkB p65 nuclear translocation imaging | hit rate 0.3% among 94,000 | activation, % at 2 µM | AID 819;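 active = activation above 40%, about the mean plus 3 SD, also judged a hit on visual image review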;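 also: percent activation is computed from the nuclear over cytoplasmic p65 intensity ratio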
IL1B cytotox = toxic to HUVEC cells under IL-1B stimulation; HUVEC cell count loss, Hoechst imaging, IL-1B stimulated; cell count reduction, % at 2 µM; hit rate 0.41% among 94,000; AID 845;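 active = cell count reduction more than 3 SD above the screen-wide mean, cut at about 70% in these data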;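 also: normalized per plate to untreated control cells as the no-loss baseline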
PLAP act = activators of human placental alkaline phosphatase | P05187 | purified PLAP enzyme, luminescent substrate read-out; stronger effect = higher value | activation fold at 20 µM | hit rate 1.2% among 96,000 | AID 696; in the data active = activation fold above about 2
TNAP act DEA = activators of human TNAP at intermediate phosphate acceptor; P05186; purified TNAP, CDP-star luminescence, 100 mM DEA, 30 min; stronger effect = higher value; scale: 0 levamisole-inhibited, 1 vehicle-only enzyme; activation factor at 20 µM; 64,000 tested, under 10 active; AID 813;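 active = activation factor of at least 2 at 20 µM, relative to controls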
Target sequence (P05186 whole entry, looked up): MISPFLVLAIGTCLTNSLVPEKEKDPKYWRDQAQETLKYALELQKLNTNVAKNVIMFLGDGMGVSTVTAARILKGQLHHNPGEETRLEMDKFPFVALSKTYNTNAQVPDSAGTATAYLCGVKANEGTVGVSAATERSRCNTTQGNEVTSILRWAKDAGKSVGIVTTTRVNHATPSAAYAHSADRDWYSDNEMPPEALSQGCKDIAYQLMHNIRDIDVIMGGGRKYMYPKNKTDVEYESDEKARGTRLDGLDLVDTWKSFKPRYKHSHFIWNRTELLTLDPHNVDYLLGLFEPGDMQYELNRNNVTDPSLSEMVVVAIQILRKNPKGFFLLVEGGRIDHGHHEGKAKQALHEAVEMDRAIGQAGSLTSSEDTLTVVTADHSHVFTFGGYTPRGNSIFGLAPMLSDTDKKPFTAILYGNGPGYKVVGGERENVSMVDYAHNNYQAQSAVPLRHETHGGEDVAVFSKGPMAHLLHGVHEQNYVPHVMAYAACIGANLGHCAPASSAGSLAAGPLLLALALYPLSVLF
An asterisk follows results filed as active; x = no result shown. Most compounds without a hit are left out; they make up all but 2.1% or so of the library.

SMILES	IL1B NFkB inh	NFkB transloc pot	IL1B cytotox	PLAP act	TNAP act DEA
CCn1cc(Cl)c(C(=O)Nc2nc3ccccc3n2CCN2CCCCC2)n1	-4	4	-3	2.3*	1
COc1ccc(S(=O)(=O)NCc2ccccn2)c(Cl)c1Cl	-16	16	-6	2.1*	0.8
Cc1ccc(C2C(C=Nc3c(C)n(C)n(-c4ccccc4)c3=O)=C(c3ccccc3)Oc3ccccc32)cc1 (configuration not stated)	3	-3	6	1.1	x
Cc1nnc(NC(=O)CSc2nnc(CCc3nc4ccccc4[nH]3)n2C)s1	-5	5	-9	2.1*	0.9
CCc1ccccc1NC(=O)CSc1nnc([C@@H]2CCCN2C(=O)OC(C)(C)C)o1	22	-22	-26	2.1*	1
COc1ccc(-c2nc(-c3ccccc3)c(-c3cccs3)[nH]2)cc1OC	-19	19	-27	2*	x
CC(C)NC(=O)c1nc2ccccc2s1	3	-3	74*	0.8	1
CC(C)(C)C(=O)Nc1nnc(CSCc2ccccc2F)s1	1	-1	-4	1	x
COc1ccc(CCNC(=O)C2CC(=O)N(C3CCCCCCC3)C2)cc1OC (configuration not stated)	7	-7	-8	1.4	x
Cc1cc(C)c(C#N)c(SCc2ccccc2)n1	20	-20	91*	x	x
Cc1cc(C)c(C)c(S(=O)(=O)NCc2ccc(C(=O)N3CCCCC3)cc2)c1C	-5	5	7	x	x
Cc1sc2nc(CN(C(=O)NC3CCCCC3)C3CCCCC3)[nH]c(=O)c2c1C	0	0	3	x	x
Cc1cccc(C)c1OCCSc1n[nH]c(N)n1	-6	6	-24	2*	x
O=C(c1ccccc1)N1CCCCC(S(=O)(=O)c2ccc3ccccc3c2)C1=O (configuration not stated)	-4	4	-12	1.4	x
O=C(c1oc2ccccc2c1CSCc1ccccc1)N1CCN(c2ncccn2)CC1	-7	7	-30	1	1
O=C1CC(SC(=Nc2ccccc2)Nc2ccccc2)C(=O)N1c1cccc2ccccc12 (configuration not stated)	-1	1	-22	0.8	x
O=C(Cn1nc(Cc2ccncc2)c2ccccc2c1=O)N1CCc2ccccc2C1	-72	72*	4	1.3	0.9
Cc1cc(OCC(=O)N(C)C)c2c(-c3ccccc3)cc(=O)oc2c1	11	-11	5	1	0.7
O=[N+]([O-])c1cc(C(F)(F)F)ccc1Sc1ccc2ccccc2n1	0	0	-18	1	x
COc1ccc(/C=N/NC(=O)Cc2csc(Nc3cccc(C(F)(F)F)c3)n2)cc1C	x	x	x	1	x
O=S(=O)(NCc1cccnc1)c1ccc(Cl)s1	59*	-59	90*	1.1	x
Cc1onc(-c2ccccc2Cl)c1C(=O)Nc1ccccc1	0	0	-13	x	x
O=S(=O)(C/C(=C/CO)S(=O)(=O)c1ccccc1)c1ccccc1	51*	-51	3	1.1	0.9
c1ccc(CN2CCN(c3nc(NCc4ccco4)c4ccccc4n3)CC2)cc1	9	-9	-16	2*	x
CN(C)S(=O)(=O)N(CC(=O)Nc1ccccc1F)c1ccccc1	-6	6	79*	x	x
SMILES	IL1B NFkB inh	NFkB transloc pot	IL1B cytotox	PLAP act	TNAP act DEA
Cc1ccc(-n2c(CSc3nc(C)cc(C)n3)nnc2SCC(=O)Nc2nccs2)cc1	x	x	x	x	1
CCOC(=O)c1ccc2[nH]c3c(c2c1)CCCCC3=O	-41	41*	16	x	0.9
C/C(=N\NC(=O)C1COc2ccccc2O1)c1ccc(C)o1 (configuration not stated)	-22	22	9	2*	x
O=S(c1ccc2ccccc2c1)c1cnns1 (configuration not stated)	6	-6	1	0.9	x
CC(=O)c1sc(NC(=O)c2ccc(F)c(F)c2)nc1C	32*	-32	-10	0.7	x
Cc1cccc(N(CC(=O)NCCC2=CCCCC2)S(C)(=O)=O)c1C	-3	3	13	1.8	x
COc1cccc(/C=N/NC(=O)CCc2ccccc2)c1	-12	12	23	5.8	x
COc1ccc2c(c1)c1ncn(CCN3CCCC3)c(=O)c1n2C	2	-2	-31	1.3	0.9
Cc1cc(C)cc(NC(=O)Nc2ccc3c(c2)N(C)C(=O)CS3)c1	-10	10	-4	0.9	x
Oc1c(CN2CCN(c3ccccn3)CC2)cc(Cl)c2cccnc12	x	x	x	1.8	0.8
O=C1c2[nH]nc(-c3ccccc3O)c2C(c2cccc(O)c2)N1Cc1ccco1 (configuration not stated)	-12	12	2	2.2*	x
O=C(c1sc2ccccc2c1Cl)N(Cc1ccccc1Cl)C1CCS(=O)(=O)C1 (configuration not stated)	11	-11	10	1.1	x
CCn1c(SCC(=O)NCc2ccccc2)nc2c(c1=O)SC(C)C2 (configuration not stated)	0	0	4	1	x
CCOc1ccc(C2C(C#N)=C(N)SC(N)=C2C#N)cc1OCC	x	x	x	2.6*	1
Cc1nc2c(n1O)CCC/C2=N\O	-49	49*	8	0.8	0.9
O=C(OCC1CC(c2ccccc2)=NO1)c1ccc(Cl)cc1 (configuration not stated)	-50	50*	18	1	x
O=C(O)C1C2C=CC(C2)C1C(=O)N1CCOCC1 (configuration not stated)	x	x	x	0.8	0.8
Cc1cc(C)c2c(=O)[nH]c(SCC(=O)NCc3ccccc3)nc2n1	46*	-46	-9	0.9	x
O=C(c1cc2nc3c(c(C(F)(F)F)n2n1)CCc1ccccc1-3)N1CCN2CCCC2C1 (configuration not stated)	x	x	x	x	0.9
O=C(NC1=NCCS1)C1Cc2ccccc2CN1C(=O)c1ccccc1 (configuration not stated)	-27	27	-20	2.1*	0.9
O=C(Oc1cccc(N2C(=O)CCC2=O)c1)c1ccccc1	-6	6	89*	x	x
Cc1ccc(-c2cc(NC(=O)CSc3n[nH]c(N)n3)n(-c3ccccc3)n2)cc1	-14	14	11	2.3*	x
CCOc1cc(C2c3c(n[nH]c3C)C(=O)N2c2ccc(Br)cc2)ccc1O (configuration not stated)	7	-7	-8	2.3*	1.1
Cc1cc(NC2CCCCC2)nc(N2CCOCC2)n1	-3	3	-2	1.1	1
O=C(O)C1C(C(=O)Nc2ccc(Cl)cc2)C2C=CC1C21CC1 (configuration not stated)	-10	10	76*	0.9	x
Cc1nc(CSc2nc3[nH]ncc3c(=O)n2-c2ccccc2)cs1	-10	9	-19	2.3*	1
CC(=O)NCCn1c(SCc2ccccc2C)nc2ccccc2c1=O	9	-9	10	1.3	x
CCOC(=O)c1oc2cc(O)cc(C)c2c(=O)c1-c1cscn1	-8	8	-11	1.2	0.9
CC(O)Cn1cnc2c1c(=O)n(C)c(=O)n2C (configuration not stated)	x	x	x	x	0.9
Cc1ccc(OCc2nc(C#N)c(NCCCn3ccnc3)o2)cc1	-10	10	17	1.2	1.1

Screening data (PubChem BioAssay)
